Experimental data reported in ChEMBL document CHEMBL5598561, “ASAP - In vitro binding kinetics” (2024).

Target: Nonstructural protein 3 (Zika virus) (UniProt A0A024AXB9)
Settings: PRVABC59, Concentration 10.0 uM

Nonstructural protein 3 (Zika virus), sequence (A0A024AXB9 as listed by the source): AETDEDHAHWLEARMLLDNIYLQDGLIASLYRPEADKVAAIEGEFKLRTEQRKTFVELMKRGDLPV

O=C(Nc1ccc2c(c1)OCCNC2)c1cc(Cl)cc2[nH]ncc12
pKD (Immobilization level 10000.0 pg/mm2, Rmax 33.0 pg/mm2, ka 475344.334 M-1s-1, kd 1.334 1/s): 5.55
pKD (Immobilization level 12000.0 pg/mm2, Rmax 41.0 pg/mm2, ka 216924.489 M-1s-1, kd 0.865 1/s): 5.4
pKD (Immobilization level 13000.0 pg/mm2, Rmax 42.0 pg/mm2, ka 331181.332 M-1s-1, kd 1.11 1/s): 5.47

O=C(Nc1ccc2c(c1)CNC2)c1cc(Cl)cc(C2CC2)c1
pKD (Immobilization level 10000.0 pg/mm2, Rmax 36.0 pg/mm2, ka 451548.811 M-1s-1, kd 1.111 1/s): 5.61
pKD (Immobilization level 12000.0 pg/mm2, Rmax 40.0 pg/mm2, ka 259383.571 M-1s-1, kd 0.558 1/s): 5.67
pKD (Immobilization level 13000.0 pg/mm2, Rmax 32.0 pg/mm2, ka 444846.323 M-1s-1, kd 0.765 1/s): 5.76

O=C(Nc1ccc2c(c1)CNC2)c1cc(Cl)ccc1-n1ccnc1
pKD (Immobilization level 10000.0 pg/mm2, Rmax 38.0 pg/mm2, ka 298408.653 M-1s-1, kd 1.639 1/s): 5.26
pKD (Immobilization level 12000.0 pg/mm2, Rmax 63.0 pg/mm2, ka 203693.474 M-1s-1, kd 1.266 1/s): 5.21
pKD (Immobilization level 13000.0 pg/mm2, Rmax 40.0 pg/mm2, ka 299200.161 M-1s-1, kd 1.542 1/s): 5.29

O=C(Nc1ccc2c(c1)CNC2)c1cc(Cl)cc(-n2cccc2)c1
pKD (Immobilization level 10000.0 pg/mm2, Rmax 42.0 pg/mm2, ka 59822.118 M-1s-1, kd 0.636 1/s): 4.97
pKD (Immobilization level 12000.0 pg/mm2, Rmax 78.0 pg/mm2, ka 29884.208 M-1s-1, kd 0.167 1/s): 5.25
pKD (Immobilization level 13000.0 pg/mm2, Rmax 57.0 pg/mm2, ka 51449.064 M-1s-1, kd 0.399 1/s): 5.11

O=C(Nc1ccc2c(c1)CNCCO2)c1cc(Cl)cc2[nH]ncc12
pKD (Immobilization level 10000.0 pg/mm2, Rmax 42.0 pg/mm2, ka 416936.25 M-1s-1, kd 0.968 1/s): 5.63
pKD (Immobilization level 12000.0 pg/mm2, Rmax 47.0 pg/mm2, ka 414358.163 M-1s-1, kd 0.643 1/s): 5.81
pKD (Immobilization level 13000.0 pg/mm2, Rmax 56.0 pg/mm2, ka 373791.933 M-1s-1, kd 0.809 1/s): 5.67

Cn1cc(CNC(=O)[C@H](Nc2ccc3c(c2)CNC3)c2cc(Cl)cc(C3CC3)c2)cn1
pKD (Immobilization level 10000.0 pg/mm2, Rmax 44.0 pg/mm2, ka 376767.851 M-1s-1, kd 0.158 1/s): 6.38
pKD (Immobilization level 12000.0 pg/mm2, Rmax 64.0 pg/mm2, ka 164221.498 M-1s-1, kd 0.09 1/s): 6.26
pKD (Immobilization level 13000.0 pg/mm2, Rmax 64.0 pg/mm2, ka 253337.321 M-1s-1, kd 0.133 1/s): 6.28

O=C(NCc1ccc(F)cc1)[C@H](Nc1ccc2c(c1)CNC2)c1cc(Cl)cc2[nH]ncc12
pKD (Immobilization level 10000.0 pg/mm2, Rmax 51.0 pg/mm2, ka 449498.965 M-1s-1, kd 0.143 1/s): 6.5
pKD (Immobilization level 12000.0 pg/mm2, Rmax 66.0 pg/mm2, ka 240349.747 M-1s-1, kd 0.114 1/s): 6.32
pKD (Immobilization level 13000.0 pg/mm2, Rmax 64.0 pg/mm2, ka 328786.628 M-1s-1, kd 0.139 1/s): 6.37

O=C(Nc1ccc2c(c1)CNC2)c1cccc(-c2cnco2)c1
pKD (Immobilization level 12000.0 pg/mm2, Rmax 4.0 pg/mm2, ka 566629.865 M-1s-1, kd 1.936 1/s): 5.47

O=C(Nc1ccc2c(c1)CNC2)c1nccc2[nH]ncc12
pKD (Immobilization level 12000.0 pg/mm2, Rmax 10.0 pg/mm2, ka 215121.382 M-1s-1, kd 2.565 1/s): 4.92

CCS(=O)(=O)c1ccc(Cl)cc1C(=O)Nc1ccc2c(c1)CNC2
pKD (Immobilization level 12000.0 pg/mm2, Rmax 28.0 pg/mm2, ka 273415.174 M-1s-1, kd 3.732 1/s): 4.87

N[C@H]1CCc2cc(NC(=O)c3cc(Cl)cc4[nH]ncc34)ccc21
pKD (Immobilization level 12000.0 pg/mm2, Rmax 40.0 pg/mm2, ka 202508.522 M-1s-1, kd 3.352 1/s): 4.78
pKD (Immobilization level 13000.0 pg/mm2, Rmax 32.0 pg/mm2, ka 287481.012 M-1s-1, kd 4.268 1/s): 4.83

O=C(Nc1ccc2c(c1)CNC2)c1cc(Cl)ccc1OC1CCCC1
pKD (Immobilization level 12000.0 pg/mm2, Rmax 40.0 pg/mm2, ka 319034.623 M-1s-1, kd 3.897 1/s): 4.91

O=C1Cc2c(cc(Br)cc2C(=O)Nc2ccc3c(c2)CNC3)N1
pKD (Immobilization level 10000.0 pg/mm2, Rmax 28.0 pg/mm2, ka 911035.824 M-1s-1, kd 0.165 1/s): 6.74
pKD (Immobilization level 12000.0 pg/mm2, Rmax 50.0 pg/mm2, ka 582104.975 M-1s-1, kd 0.125 1/s): 6.67
pKD (Immobilization level 13000.0 pg/mm2, Rmax 39.0 pg/mm2, ka 879294.654 M-1s-1, kd 0.141 1/s): 6.79

Cc1cc(CN)cc(NC(=O)c2cc(Cl)cc3[nH]ncc23)c1
pKD (Immobilization level 10000.0 pg/mm2, Rmax 32.0 pg/mm2, ka 317735.356 M-1s-1, kd 1.709 1/s): 5.27
pKD (Immobilization level 12000.0 pg/mm2, Rmax 41.0 pg/mm2, ka 352403.171 M-1s-1, kd 1.092 1/s): 5.51
pKD (Immobilization level 13000.0 pg/mm2, Rmax 26.0 pg/mm2, ka 657032.757 M-1s-1, kd 1.65 1/s): 5.6

CC(C)c1nc2c(C(=O)Nc3ccc4c(c3)CNC4)cc(Br)cc2[nH]1
pKD (Immobilization level 10000.0 pg/mm2, Rmax 28.0 pg/mm2, ka 451108.713 M-1s-1, kd 0.396 1/s): 6.06
pKD (Immobilization level 12000.0 pg/mm2, Rmax 37.0 pg/mm2, ka 197303.267 M-1s-1, kd 0.307 1/s): 5.81
pKD (Immobilization level 13000.0 pg/mm2, Rmax 31.0 pg/mm2, ka 315714.539 M-1s-1, kd 0.366 1/s): 5.94

COC(=O)CNC(=O)[C@H](Nc1ccc2c(c1)CNC2)c1cc(Cl)cc(C2CC2)c1
pKD (Immobilization level 10000.0 pg/mm2, Rmax 43.0 pg/mm2, ka 346362.757 M-1s-1, kd 0.129 1/s): 6.43
pKD (Immobilization level 12000.0 pg/mm2, Rmax 59.0 pg/mm2, ka 177006.564 M-1s-1, kd 0.106 1/s): 6.22
pKD (Immobilization level 13000.0 pg/mm2, Rmax 62.0 pg/mm2, ka 244445.044 M-1s-1, kd 0.134 1/s): 6.26

O=C(Nc1cnc2c(c1)CNCC2)c1cc(Cl)cc2[nH]ncc12
pKD (Immobilization level 10000.0 pg/mm2, Rmax 20.0 pg/mm2, ka 1026935.718 M-1s-1, kd 0.802 1/s): 6.11
pKD (Immobilization level 12000.0 pg/mm2, Rmax 35.0 pg/mm2, ka 607851.885 M-1s-1, kd 0.465 1/s): 6.12
pKD (Immobilization level 13000.0 pg/mm2, Rmax 25.0 pg/mm2, ka 909514.232 M-1s-1, kd 0.608 1/s): 6.17

NCCc1ccc(NC(=O)c2cc(Cl)cc3[nH]ncc23)cc1
pKD (Immobilization level 10000.0 pg/mm2, Rmax 37.0 pg/mm2, ka 181570.157 M-1s-1, kd 4.215 1/s): 4.63
pKD (Immobilization level 12000.0 pg/mm2, Rmax 45.0 pg/mm2, ka 212645.467 M-1s-1, kd 3.181 1/s): 4.83
pKD (Immobilization level 13000.0 pg/mm2, Rmax 31.0 pg/mm2, ka 239123.399 M-1s-1, kd 3.643 1/s): 4.82

O=C(Nc1ccc2c(c1)CNC2)c1cc(Cl)ccc1SC1CCCC1
pKD (Immobilization level 10000.0 pg/mm2, Rmax 23.0 pg/mm2, ka 575465.756 M-1s-1, kd 3.5 1/s): 5.22
pKD (Immobilization level 12000.0 pg/mm2, Rmax 62.0 pg/mm2, ka 231361.37 M-1s-1, kd 1.925 1/s): 5.08
pKD (Immobilization level 13000.0 pg/mm2, Rmax 43.0 pg/mm2, ka 253243.383 M-1s-1, kd 2.083 1/s): 5.08
